The source of these data is PubChem BioAssay AID720511 (Broad Institute, 2013).

Molecules are shown by their SMILES. Hit rate of the full screen: of about 350,000 compounds, about 1,300 (0.37%) were called active.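 How the source made its calls: active means mean added fluorescence quench of at least 8% versus neutral control, with both replicates also reaching 8%; inconclusive means only one of the mean or replicate conditions met; inactive means mean below 8% and not both replicates reaching 8%.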 The sample as a whole holds a higher share of actives than the screen did.

This experiment can be described thus: F508del CFTR correction, initial screen, CFBE line, single point (AID 720511).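 Further: cells transiently co-express mutant CFTR-F508del with the halide-sensitive YFP; corrector assay measuring rescue of mutant channel to the surface after 24 h compound exposure.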 Particulars: CFBE cells, YFP halide quenching, at 7.58 µM, hits give high values, % fluorescence drop versus neutral controls, stimulated with forskolin plus potentiator P3.
Turning to `CC(=O)Nc1ccc(S(=O)(=O)N(C)c2nc3ccccc3nc2Cl)cc1`, the activity (quench increase) is 2.1% (inactive). Turning to `O=C(C1CCCC1)N1CC(=O)N2[C@H](C1)[C@@H](c1ccc(-c3ccccc3F)cc1)[C@@H]2CO`, the activity (quench increase) was -2.35% (inactive). The result for `CO[C@H]1CN(C)C(=O)c2ccc(NS(=O)(=O)c3ccccc3C)cc2OC[C@H](C)NC[C@H]1C` reads -0.483% (inactive). Consider `Cc1nnc(NC(=O)CSc2nccn2-c2cccc(C)c2C)s1`, for which the activity (quench increase) was 8.52% (active). The result for `COc1ccc(-c2cn(CC[C@@H]3CC[C@@H](NS(=O)(=O)c4ccccc4C)[C@H](CO)O3)nn2)cc1` reads 2.94% (inactive); that for `COc1cc(C(=O)NCc2cc3cc(Cl)ccc3n2C)cc(OC)c1OC`, 2.35% (inactive). As for `CN1C(=O)c2cc(NC(=O)c3ccccc3)ccc2OC[C@@H]2O[C@H](CC(=O)NCC3CC3)CC[C@@H]21`, the figure is -1.16% (inactive); as for `Cc1cc(-c2ccc(C)c(S(=O)(=O)NCCCN(Cc3ccccc3)C(C)C)c2)on1`, 0.63% (inactive); as for `CCOC(=O)c1c(NC(=O)CN2C(=O)NC3(CCC(C)CC3)C2=O)sc(C)c1CC` (stereo not given), 8.23% (active). The result for `CCc1c(C)nc2c(-c3ccccc3)c(C)nn2c1Nc1ccc(NC(C)=O)cc1` reads 0.439% (inactive). Turning to `CCS(=O)(=O)N1CC2(CN(C(=O)c3ccc(F)cc3)[C@H](CO)c3c2c2ccc(OC)cc2n3C)C1`, the activity (quench increase) is 2.9% (inactive).

For the compound `COc1cccc(-c2cnc3c(NC(C)=O)cc(-c4cc(F)ccc4OC)cn23)c1`, the activity (quench increase) was 9.31% (active). As for `CS(=O)(=O)N1C[C@@H](O)COC[C@@H]2O[C@H](CC(=O)NC3Cc4ccccc4C3)CC[C@H]21`, the figure is -1.79% (inactive); as for `COc1ccc(NC(=O)N(C)C[C@H]2Oc3cc(C#CCN(C)C)ccc3S(=O)(=O)N([C@@H](C)CO)C[C@@H]2C)cc1`, -0.575% (inactive); as for `Cc1cc2oc(=O)cc(-c3ccccc3)c2c(C)c1-c1ccc(OC(F)(F)F)cc1`, 1.07% (inactive). The result for `C[C@H](CO)N1C[C@H](C)[C@H](CN(C)C(=O)Nc2ccccc2)Oc2ccc(NC(=O)C3CC3)cc2CC1=O` reads 1.47% (inactive); that for `COc1ccc2c3c([nH]c2c1)[C@H](CO)N(C(=O)c1ccccc1)CC31CN(C(=O)Nc2cccc(F)c2)C1`, 0.989% (inactive).

In the case of `CCCN1[C@H](C(=O)N2CCOCC2)[C@@H](CO)[C@@H]2Cn3c(ccc(/C=C/c4ccccc4)c3=O)[C@@H]21`, the activity (quench increase) was 9.23% (active). The result for `Cc1ccc(S(=O)(=O)N(C)C[C@H]2OCCCC[C@@H](C)Oc3ccc(NC(=O)NC4CCCCC4)cc3C(=O)N([C@H](C)CO)C[C@@H]2C)cc1` reads 0.861% (inactive); that for `COc1ccc(NC(=O)C/C(C)=N/NC(=O)c2cnccn2)cc1Cl`, 0.245% (inactive); that for `Cn1cc(C2OC(=O)c3ccccc32)c2ccccc21` (stereo not given), 1.54% (inactive).

For `COc1cc(/C=N/NC(=O)c2cc(-c3ccccc3C)nc3ccccc23)cc(OC)c1O`, the activity (quench increase) was -3.23% (inactive). The result for `C[C@@H]1CN([C@H](C)CO)C(=O)Cc2cc(NS(=O)(=O)c3ccc(F)cc3)ccc2O[C@H]1CN(C)C` reads -0.0265% (inactive); that for `CCS(=O)(=O)Nc1ccc2c(c1)C(=O)N(C)[C@H]1CC[C@@H](CC(=O)Nc3ccccc3)O[C@H]1CO2`, -3.46% (inactive); that for `NC(=O)CC(NC(=O)Cc1cccc2ccccc12)c1ccc(NCc2cc(F)ccc2F)c([N+](=O)[O-])c1` (stereo not given), 0.166% (inactive).

Consider `C[C@@H]1CCCCO[C@H](CN(C)C(=O)CCC(F)(F)F)[C@@H](C)CN([C@@H](C)CO)C(=O)c2cc(NC(=O)c3ccncc3)ccc2O1`, for which the activity (quench increase) was 2% (inactive). As for `COc1ccc(CNS(=O)(=O)c2cc(-c3cc(C)no3)ccc2C(C)C)cc1`, the figure is 10.7% (active). For the compound `CN(CC(=O)Nc1ccc(Cl)cc1)C(=O)CNC(=O)c1ccc2ccccc2c1`, the activity (quench increase) is -7.73% (inactive). The result for `COc1ccc(C(C)(O)c2nc(-c3ccc(C)c(C)c3)cs2)cc1` (stereo not given) reads 0.543% (inactive). For `CCOc1ccc(NC(=O)c2ccc(NC(=O)COC(=O)c3ccc(NC(=O)CC#N)cc3)cc2)cc1`, the activity (quench increase) is -1.21% (inactive).

On to `CCNC(=O)C[C@@H]1CC[C@@H](NC(=O)NC2CCCCC2)[C@H](CO)O1`, for which the activity (quench increase) is 3.72% (inactive).

With `O=C(c1ccccc1)N1CCN(c2cc(-c3ccccc3)nc3cc(-c4cccc(Cl)c4)nn23)CC1`, the activity (quench increase) was -2.01% (inactive). As for `CC(C)NC(=O)N(C)C[C@H]1Oc2ccc(NC(=O)Cn3cnnn3)cc2CC(=O)N([C@H](C)CO)C[C@H]1C`, the figure is -1.17% (inactive); as for `O=S(=O)(Cc1ccc(Cl)cc1Cl)c1ccc(Cl)cc1`, 12.1% (active); as for `COc1ccc(C(=O)N/N=C(\C)CC(=O)Nc2ccc(Cl)cn2)cc1`, 0.068% (inactive). With `CCOC(=O)Cc1ncccc1C(=O)Nc1ccc(OC(F)(F)F)cc1`, the activity (quench increase) is -3.45% (inactive). With `C[C@@H]1CN([C@H](C)CO)C(=O)c2cc(NS(=O)(=O)c3ccc(Cl)cc3)ccc2O[C@@H]1CN(C)CC1CCCCC1`, the activity (quench increase) was -0.515% (inactive). As for `C[C@@H]1CCCCO[C@@H](CN(C)CC2CC2)[C@@H](C)CN([C@H](C)CO)C(=O)c2cc(NC(=O)Nc3cccc4ccccc34)ccc2O1`, the figure is -0.347% (inactive).

With `COc1cc(C#Cc2ccc3cc(CCCO)oc(=O)c3c2)cc(OC)c1`, the activity (quench increase) was 9.06% (active). The result for `COc1ccc(N2CCN(S(=O)(=O)c3ccc4c(c3)NC(=O)C(C)C(=O)N4)CC2)cc1` (stereo not given) reads 0.269% (inactive). The result for `CCC(=O)N1CC2(CN(Cc3cccnc3)C2)c2c(n(C)c3cc(OC)ccc23)[C@@H]1CO` reads -0.0075% (inactive); that for `O=S(=O)(NCc1ccc(Cl)cc1Cl)c1cccs1`, 0.403% (inactive); that for `COc1ccc(/C=C2\CCc3ccccc3C2=O)c(OC)c1OC`, -2.36% (inactive). As for `CNC(=O)c1cccc2nc3ccccc3nc12`, the figure is -0.402% (inactive); as for `CCCN1[C@H](C(=O)N2CCCCC2)[C@@H](CO)[C@@H]2Cn3c(ccc(-c4ccccc4F)c3=O)[C@@H]21`, 1.6% (inactive).
